Assay outcomes: PubChem BioAssay, National Center for Advancing Translational Sciences (NCATS)
A549 tox = kills or reduces viability of A549 cells in Nrf2 counter-screen; hit rate 0.16% among 390,000; Potency, µM (highest dose often 46 µM), inactives show at the top dose activity change, negative = cytotoxicity, actives largely listed as inhibitors; A549 ARE-Fluc cells, CellTiter-Fluor viability, 18-24 h; also: % is scaled to controls: 0 for no effect and ±100 for the full control effect
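A549 ARE_Fluc cells in 5% FBS OPTI-MEM were exposed to compounds in concentration-response for 18-24 h at 37 deg C. Viability was read by CellTiter-Fluor fluorescence (Ex 405/Em 525) after 30 min, before the luciferase read.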
TGFb SMAD3 inh = blocks TGF-b signaling. hit rate 1.2% among 410,000. Potency, µM (top dose mostly 46.1 µM), for inactives: top-dose activity, negative = inhibition, hits mostly inhibitors. HepG2 CAGA-GFP TGF-b/SMAD3 reporter, GFP fluorescence, 18 h; TGF-beta stimulated, 500 pg/mL final. AID 588855; also: % is scaled to controls: 0 for no effect and ±100 for the full control effect; nearly all actives have a fitted effect of over 65% in size
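Per well, imaged GFP fluorescence of HEPG2 CAGA-GFP cells gives the signal; cells get compound, then TGF-beta (500 pg/mL final), 18 h at 37 degrees C; %Activity versus -TGF-beta and +DMSO controls.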
ATXN2 expr inh = reduces ATXN2 reporter expression in HEK-293 cells. HEK-293 ATXN2-luciferase reporter, luminescence, 24 h. Potency, µM (series often up to 57 µM), for the others: at the top dose activity change, negative = inhibition, most hits filed as inhibitors. hit rate 0.72% among 360,000; also: % is scaled to controls: 0 for no effect and ±100 for the full control effect; nearly all actives have a fitted effect of over 55% in size
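ATXN2-luciferase reporter cells (luciferase flanked by upstream and downstream ATXN2 gene portions) were treated 24 h at 37 °C with compounds at up to 57 uM. SteadyGlo luminescence gave expression; GF-AFC fluorescence gave viability.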
ATXN viability = cell viability loss in ATXN counter-screen | AID 651635 | Potency, µM (highest dose often 56.7 µM), actives largely listed as cytotoxic | hit rate 0.49% among 400,000 | S2 cells (HEK-293 line with an ATXN2-luciferase reporter) viability, CellTiter-Fluor protease fluorescence, 24 h; also: nearly all actives have a fitted effect of over 40% in size
HepG2 tox = kills HepG2 cells in TGF-b inhibitor counter-screen | hit rate 0.76% among 410,000 | HepG2 CAGA-GFP viability, ATP luminescence, 18 h | Potency, µM (top dose mostly 46.1 µM), for inactives: top-dose activity change, negative = cytotoxicity, most hits filed as cytotoxic
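CellTiter-Glo luminescence gave cytotoxicity after 18 hours at 37 degrees C. The cells were HepG2 CAGA-GFP in 1% FBS DMEM, stimulated with 500 pg/mL TGF-beta after compound addition. %Activity was normalised to no-cell wells (complete cell-killing) and DMSO (no toxicity), and curves were fitted and classified.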
Nrf2 block = inhibitors of Nrf2 signaling. Potency, µM (top dose mostly 46 µM), for inactives: at the top dose activity change, negative = inhibition, hits mostly inhibitors. hit rate 2.1% among 360,000. A549 ARE-Fluc reporter, luciferase luminescence, 18-24 h; also: % is scaled to controls: 0 for no effect and ±100 for the full control effect; nearly all actives have a fitted effect of over 60% in size
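Quantitative HTS in A549 cells stably bearing an antioxidant response element-firefly luciferase construct. Inhibition of Nrf2-driven transcription was scored by luminescence after 18-24 h of compound exposure at 37 °C.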
* marks the source's active call; other numbers are inactive results; i = inactive; ? = inconclusive; . = no result given; ! = a repeat was not active; [ ] = dose if it differs, or a comment. An excerpt weighted towards active compounds, which were near 3.8% of everything screened. Calls follow the shape of the dose curve; as a rule, active = well fitted curve in the direction sought with a large enough effect; inconclusive = small, poorly fitted or top-dose-only effect, or another doubt; inactive = no such curve, though single readings can be large; an effect the other way counts as inactive or inconclusive. Potency is read from the fitted curve at half-maximal effect.

SMILES	A549 tox	TGFb SMAD3 inh	ATXN2 expr inh	ATXN viability	HepG2 tox	Nrf2 block
Cc1ccc(Cn2c(C(=O)O)c(CNCCc3cccs3)c3ccc(C)cc32)cc1	-11%	?	11%	?	-7%	?
Cc1cc(C(C)(C)C)ccc1OCCCCN1CCCC1	4%	-26%	-14%	i	-29%	13%
COC(=O)/C(=C1/Oc2ccc(C(C)(C)C)cc2S1)C(F)(F)F	2%	-1%	40%	i	4%	?
Oc1cccc(/C=N/NC(=S)NCCN2CCOCC2)c1O	0%	-12%	.	i	-3%	-25%
CCOc1cc(C2Sc3ccccc3NC3=C2C(=O)c2ccccc23)ccc1O (centres undefined)	?	-33%	?	32µM*	-35%	-4%
CNc1cccc(S(=O)(=O)N2CCCN(S(=O)(=O)c3ccc4c(c3)OCCO4)CC2)c1	-3%	.	.	.	.	-7%
Cn1c(SCc2ccc(F)cc2)nc2ccc(C(=O)NCc3ccc(Cl)cc3)cc21	2%	?	-33%	?	-27%	15µM*
COc1ccc(C2CC(C(F)(F)F)n3nc(C(=O)NCc4c(C)nn(C)c4C)c(Cl)c3N2)cc1 (centres undefined)	-9%	?	?	i	-30%	21µM*
CCCCn1c(/C=N/Nc2nc3ccccc3[nH]2)nc2ccccc21	?	11µM*	?	?	-42%	?
N#Cc1c([N+](=O)[O-])cc([N+](=O)[O-])cc1S(=O)(=O)Cc1ccccc1	-22%	4µM*	?	32µM*	10µM*	?
Cc1cccc(OCCSc2nc3ccccc3n2CC(=O)N2CCOCC2)c1	0%	.	.	.	-17%	6%
COc1ccc(C(C[N+](=O)[O-])C2(c3ccc(OC)c(OC)c3)C(=O)c3ccccc3C2=O)cc1 (centres undefined)	?	?	2%	i	18µM*	8%
COc1ccc(OC)c(-c2csc(NC(=O)Cn3[nH]c(=O)c4ccccc4c3=O)n2)c1	-17%	-36%	-38%	?	3%	10µM*
Cc1ccc(-n2ncc3c(=O)n(-c4ccc(C)c(C)c4)c(C)nc32)cc1	-8%	2%	-5%	i	-8%	-3%
COc1ccccc1S(=O)(=O)Nc1ccc2nc(C)sc2c1	0%	-6%	0%	i	-7%	?
Cc1ccc(OC(=O)CSc2nnc(CNC(=O)c3ccccc3)o2)cc1	26%	-1%	-3%	i	-1%	7%
CN(C)C(=O)N1CCc2ccc([N+](=O)[O-])cc21	.	?	.	i	-74%	.
O=C(NCCCn1ccnc1)Nc1ccc2c(c1)OCO2	-3%	4%	28%	i	-1%	?
COCCNC(=O)C(=O)Nc1cc2c3c(c1)CCC(=O)N3CCC2	-9%	-6%	.	i	-8%	-2%
CCCCCCCCn1ccc(=N)cc1	0%	-24%	?	?	-32%	-23%
Cc1ccc2c(c1)-c1nc(-c3ccc(Cl)cc3)cc(-c3coc4ccccc4c3=O)c1CO2	8%	-2%	7%	i	-5%	31%
Cc1ccc(CCNC(=O)Cn2c(-c3cccs3)cc3ccccc32)cc1	0%	1%	-5%	i	-16%	1%
Cc1nn(C(C)C(=O)NCc2ccccc2F)c(=O)c2nn(-c3ccccc3)c(C)c12 (centres undefined)	0%	-16%	-4%	i	-1%	2%
Cc1ccc(-n2c(=O)c3c(c4cc(C)ccc4n3C)n(CC(=O)Nc3ccc(F)cc3)c2=O)cc1	4%	?	-9%	i	0%	13%
COc1cccc(NC(=O)c2nc(S(C)(=O)=O)ncc2Cl)c1	?	16µM*	?	?	-96%	-20%
SMILES	A549 tox	TGFb SMAD3 inh	ATXN2 expr inh	ATXN viability	HepG2 tox	Nrf2 block
Cc1ccc(Cn2c(C(CO)Nc3nc(-c4ccc(F)cc4)cs3)nc3ccccc32)cc1 (centres undefined)	-15%	-3%	?	.	16%	?
CC(=O)N1CCc2cc(S(=O)(=O)CCC(=O)N3CCN(c4cccc(C)c4C)CC3)ccc21	-4%	-4%	-3%	i	-3%	?
O=C(NNC1=C(C(=O)C(F)(F)F)CCC1)c1cccc(Cl)c1	-30%	?	?	?	10µM*	?
CC(=O)N1CCN(c2ccc(NCc3ccc(F)cc3)cc2)CC1	-3%	-20%	-12%	?	-14%	?
COc1ccccc1N1CCN(C(=O)C2CCN(S(=O)(=O)c3ccc4c(c3)CC(C)N4C(=O)C3CC3)CC2)CC1 (centres undefined)	-5%	-19%	-29%	i	-29%	26µM*
O=C(O)CSc1cc(NS(=O)(=O)c2ccc(Cl)cc2)c2ccccc2c1O	-9%	?	?	i	6.3µM*	-10%
S=C(Nc1ccccc1)Nc1nc2ccccc2n1CCOc1ccc(Cl)cc1	-11%	14µM*	?	i	-58%	?
CC(=O)C1=C(c2ccccc2)N(C(C)=O)n2c(nnc2C2CCCCC2)S1	-15%	11µM*	.	.	11µM*	.
O=C(CCS(=O)(=O)c1nc(-c2cccs2)cc(C(F)(F)F)n1)Nc1ccc(OC(F)(F)F)cc1	-1%	-17%	-18%	16µM*	-39%	6%[9.27 µM]
COc1ccc(NC(=O)COc2ccccc2C)cc1S(=O)(=O)N1CCCCC1	-10%	?	5%	i	23%	?
CC12CCC(=O)C=C1CCC1C2C(O)CC2(C)C1CCC21OCC1=O (centres undefined)	-8%	-3%	-8%	i	6%	?
CC(NC(=O)/C(C#N)=C/c1ccc(Cl)c([N+](=O)[O-])c1)c1ccccc1 (centres undefined)	-3%	?	.	22µM*	-112%	2%
Cc1nn(-c2ccccc2)c(N2CCCC2)c1/C=N/NC(=O)c1cccc(S(=O)(=O)Nc2ccc(Cl)cc2)c1	?	5%	-10%	i	-16%	5.8µM*
CSc1nn(Cc2ccc(F)cc2)c(N)c1S(=O)(=O)c1ccc(Cl)cc1	-2%	10µM*	?	?	14µM*	?
COc1cccc(NC(=O)CS(=O)(=O)Cc2nc(-c3ccc(C)cc3)oc2C)c1	-15%	2%	-8%	i	-7%	26µM*
COc1ccc(C2c3c(ncn(CCc4ccccc4)c3=N)Oc3ccc4ccccc4c32)cc1OC (centres undefined)	-14%	.	.	.	.	-6%
O=C1c2cccc(NCCNCCO)c2C(=O)c2cccc(NCCNCCO)c21	18µM*	?	4.5µM*	18µM*	-12%	10µM*
COc1ccccc1CNCC(O)Cn1c2ccccc2c2ccccc21 (centres undefined)	?	?	?	.	11µM*	-12%
Cc1ccc(CNC(=O)C(=O)NCC2OCCN2S(=O)(=O)c2ccc3c(c2)OCCO3)cc1 (centres undefined)	8%	-16%	-13%	i	-30%	10µM*
CSc1ccccc1NC(=O)CCS(=O)(=O)c1nc(-c2ccc3c(c2)OCO3)cc(C(F)(F)F)n1	1%	16µM*	.	.	-83%	-4%[9.27 µM]
